# Inconclusive results are not listed. A call without a number means that no potency is given here. Activity calls are given as the source filed them. Calls follow the shape of the dose curve; as a rule, active = well fitted inhibition curve with a large enough effect; inconclusive = small, poorly fitted or top-dose-only effect; inactive = flat fitted curve, though single readings scatter.
# Biological target: Calcium and integrin-binding protein 1 (Homo sapiens) (UniProt Q99828)
# Test: Primary qHTS for Identification of Calcium Integrin Binding Protein 1 (CIB1) Competitor (AID 1508620);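 also: GST tagged CIB1 binding a fluorescein labelled alphaIIb integrin peptide tracer; top concentration of the series differs between compounds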
# Details: CIB1-GST / FITC-alphaIIb peptide fluorescence polarization; series mostly up to 114 µM
# In short: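 CIB1-GST (1 uM final) and compound incubated 15 min at room temperature before adding FITC-alphaIIb peptide tracer (100 nM final). Competition for binding read by fluorescence polarization (ex 480, em 540) after another 15 min at room temperature.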
# Calcium and integrin-binding protein 1 (Homo sapiens), sequence (Q99828 whole entry, looked up): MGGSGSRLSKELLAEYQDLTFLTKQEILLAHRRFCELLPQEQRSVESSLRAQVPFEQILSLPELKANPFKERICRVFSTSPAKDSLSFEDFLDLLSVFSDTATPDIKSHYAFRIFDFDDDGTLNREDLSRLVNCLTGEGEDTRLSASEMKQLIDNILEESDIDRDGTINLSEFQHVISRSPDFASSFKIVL
row,Structure (SMILES),Potency
1,Cc1cc2c(s1)c1cnn(Cc3ccc(-c4ccccc4)cc3)c(=O)c1n2C,inactive
2,Cc1cnc(-c2ccccc2C(C)C)nc1NCc1ccc(-c2ccnc(C(F)(F)F)c2)cc1,inactive
3,CN(C)[S+](=O)([O-])c1ccc(-c2ccc(=O)n(CC(=O)NCCc3ccccc3)n2)cc1,inactive
4,O=C(OCC#CCSc1nnc(-c2ccc3ccccc3c2)o1)c1cccs1,inactive
5,O=C(Nc1nnc(-c2ccncc2)s1)Nc1cc(C(F)(F)F)ccc1F,inactive
6,CC(C)(C)OC(=O)N1CCN(c2ccc(NCc3occc3-c3ccc(C#N)cc3)cc2)CC1,inactive
7,CC(C)c1ccccc1-c1ncc(F)c(NCc2ccc(-c3ccn[nH]3)cc2)n1,inactive
8,O=C(Nc1ccc(-c2nc3ccccc3[nH]2)cc1)c1ccc(C(F)(F)F)cc1,inactive
9,COc1cccc(C2c3c(ncn(-c4ccc(Br)cc4)c3=N)Oc3ccc4ccccc4c32)c1 (stereo unspecified),inactive
10,Cc1cccc(-n2cnc3cc(C(=O)N4CCCC(c5ccccc5)C4)ccc32)c1 (stereo unspecified),inactive
11,O=C(CN1C(=O)N/C(=C\c2cccn2-c2cccc(C(=O)O)c2)C1=O)Nc1cccc(Cl)c1,inactive
12,COc1ccc(C)cc1NC(=O)C(OC(=O)CNC(=O)c1ccccc1)c1ccccc1 (stereo unspecified),inactive
13,O=c1c2[nH]c3cc(Br)sc3c2cnn1Cc1ccccc1F,inactive
14,Cc1cnc(-c2ccccc2CO)nc1NCC1CCN(c2cccnc2)CC1,inactive
15,Cc1cc(N[S+](=O)([O-])c2ccc(NC(=O)Cc3ccc(F)c(C)c3)cc2)no1,inactive
16,O=C(OCC#CCSc1nnc(-c2cccc3ccccc23)o1)c1ccc(Br)cc1,inactive
17,CN1CCN(c2ccc(NC(=O)c3cccs3)cn2)CC1,inactive
18,Cc1ccsc1CN(C)c1ncnc2ccc(-c3ccoc3C)cc12,inactive
19,Cc1ccc(OCCn2c(CCNC(=O)c3ccc[nH]3)nc3ccccc32)cc1,inactive
20,Cc1cccc(N2CCN(C(=S)Nc3cc(C)ccn3)CC2)c1,inactive
21,Cc1ccc(-c2ccc(CNc3nc(-c4ccccc4C(C)C)ncc3F)cc2)cn1,inactive
